Data: PubChem BioAssay (EPA / NIEHS)
Calls of active or inactive are those of the source. How the source made its calls: active means hit-call score of the fitted dose curve at least 0.9, where 1 is the maximum; inactive means score below 0.9.

Experiments:
Conditions in all cases: mRNA level, 48 h; actives raise or lower the signal
[1] = read-out: Cyclin D1 (CCND1), CCND1 (gene 595); assay: LTEA_HepaRG_CCND1: Life Technologies and Expression Analysis (LTEA) Assay for Cyclin D1 (CCND1) using HepaRG (AID 2283451)
Summary of the method: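 HepaRG plated 48 h, medium switched to serum-free induction medium, chemicals added in duplicate (top 100 uM, half-log steps, 0.5% DMSO) for 48 h, cells lysed, RNA measured by TaqMan qRT-PCR.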

[2] = read-out: flavin-containing dimethylaniline monooxygenases 3 (FMO3), FMO3 (gene 2328); assay: LTEA_HepaRG_FMO3: Life Technologies and Expression Analysis (LTEA) Assay for flavin-containing dimethylaniline monooxygenases 3 (FMO3) using HepaRG (AID 2283453);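 on AC50: FMO3 transcript by TaqMan qRT-PCR normalized to ACTB GAPDH and POLR2A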
Summary of the method: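 HepaRG, 48 h exposure, 8-pt half-log series from 100 uM, 0.5% DMSO vehicle, duplicates; FMO3 transcript by Fluidigm TaqMan qRT-PCR, housekeeping-normalized; gain/loss fit vs DMSO.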

[3] = read-out: Cytochrome P450 (CYP1A1), CYP1A1 (gene 1543); assay: LTEA_HepaRG_CYP1A1: Life Technologies and Expression Analysis (LTEA) Assay for Cytochrome P450 (CYP1A1) using HepaRG (AID 2283454)
Summary of the method: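 HepaRG, 48 h post-plating switched to serum-free induction medium; 8-pt conc-response (top 100 uM, half-log, 0.5% DMSO), duplicates, 48 h. Lysis in RLT, TaqMan qRT-PCR for CYP1A1; gain or loss vs DMSO.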

[4] = read-out: CFLAR gene, CFLAR (gene 8837); assay: LTEA_HepaRG_CFLAR: Life Technologies and Expression Analysis (LTEA) Assay for CFLAR gene using HepaRG (AID 2283455)
Summary of the method: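 HepaRG, 48 h exposure, 8-pt conc-response (100 uM top, half-log), 0.5% DMSO vehicle, duplicates. CFLAR expression by qRT-PCR; ACTB/GAPDH/POLR2A normalization; gain or loss fit vs DMSO baseline.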

[5] = read-out: Forkhead box O1 (FOXO1), FOXO1 (gene 2308); assay: LTEA_HepaRG_FOXO1: Life Technologies and Expression Analysis (LTEA) Assay for Forkhead box O1 (FOXO1) using HepaRG (AID 2283456)
Summary of the method: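 Readout is FOXO1 transcript level by multiplexed qRT-PCR against three housekeeping genes, curve-fitted in both directions relative to 0.5% DMSO vehicle. Human HepaRG cultures received chemicals for 48 h, up to 100 uM in half-log steps.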

[6] = read-out: ABC Transporter (ABCB1), ABCB1 (gene 5243); assay: LTEA_HepaRG_ABCB1: Life Technologies and Expression Analysis (LTEA) Assay for ABC Transporter (ABCB1) using HepaRG (AID 2283460)
Summary of the method: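 Expression of ABCB1 was quantified by qRT-PCR against three housekeeping genes after human HepaRG cultures received test chemicals for 48 hours. Concentrations spanned eight half-log steps topping at 100 uM in 0.5% DMSO; gain or loss of signal was fitted relative to vehicle.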

[7] = read-out: growth arrest and DNA damage 45 (GADD45B), GADD45B (gene 4616); assay: LTEA_HepaRG_GADD45B: Life Technologies and Expression Analysis (LTEA) Assay for growth arrest and DNA damage 45 (GADD45B) using HepaRG (AID 2283461)
Summary of the method: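 HepaRG, ~100,000 cells/well, 48 h plating; serum-free induction medium; cpd 100 uM top, half-log x8, 0.5% DMSO, duplicate, 48 h; lysis in RLT, RNA isolation, qRT-PCR; norm ACTB/GAPDH/POLR2A; bidirectional fit vs DMSO.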

[8] = read-out: ABC Transporter (ABCC3), ABCC3 (gene 8714); assay: LTEA_HepaRG_ABCC3: Life Technologies and Expression Analysis (LTEA) Assay for ABC Transporter (ABCC3) using HepaRG (AID 2283462)
Summary of the method: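 Human HepaRG, 48 h dosing, 8-pt half-log series from 100 uM, 0.5% DMSO vehicle, duplicates. ABCC3 mRNA by TaqMan qRT-PCR, housekeeping-normalized; bidirectional curve fit vs DMSO.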

[9] = read-out: ABC Transporter (ABCB11), ABCB11 (gene 8647); assay: LTEA_HepaRG_ABCB11: Life Technologies and Expression Analysis (LTEA) Assay for ABC Transporter (ABCB11) using HepaRG (AID 2283463)
Summary of the method: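 ABCB11 transcript levels are read by Fluidigm TaqMan qRT-PCR after 48 h chemical treatment of human HepaRG cells. Concentrations span 100 uM downward in half-log steps with 0.5% DMSO; gain or loss is fitted against DMSO controls.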

[10] = read-out: ABC Transporter (ABCC2), ABCC2 (gene 1244); assay: LTEA_HepaRG_ABCC2: Life Technologies and Expression Analysis (LTEA) Assay for ABC Transporter (ABCC2) using HepaRG (AID 2283464)
Summary of the method: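 HepaRG, 48 h post-plating; serum-free induction medium; cpd 8-pt, 100 uM top, half-log, 0.5% DMSO, duplicate, 48 h. Readout: ABCC2 mRNA by qRT-PCR, norm. ACTB/GAPDH/POLR2A. Bidirectional fit vs DMSO baseline.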

[11] = read-out: Broad substrate specificity ATP-binding cassette transporter ABCG2 (Homo sapiens) (UniProt Q9UNQ0); assay: LTEA_HepaRG_ABCG2: Life Technologies and Expression Analysis (LTEA) Assay for ABC Transporter (ABCG2) using HepaRG (AID 2283465)
Summary of the method: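 Read-out is ABCG2 mRNA induction or loss quantified by qRT-PCR after 48 h chemical treatment of human HepaRG cells, normalized to three housekeeping genes. Concentrations reached 100 uM top in half-log steps; fitting was bidirectional against 0.5% DMSO.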

[12] = read-out: ATP-citrate lyase (ACLY), ACLY (gene 47); assay: LTEA_HepaRG_ACLY: Life Technologies and Expression Analysis (LTEA) Assay for ATP-citrate lyase (ACLY) using HepaRG (AID 2283466)
Summary of the method: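 HepaRG, 48 h exposure, 8-pt half-log dilutions (top 100 uM), 0.5% DMSO. Readout: ACLY mRNA, TaqMan qRT-PCR, housekeeping-normalized (ACTB/GAPDH/POLR2A). Bidirectional curve fit vs DMSO.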

[13] = read-out: Peroxisomal acyl-coenzyme A oxidase 1 (ACOX1) gene, ACOX1 (gene 51); assay: LTEA_HepaRG_ACOX1: Life Technologies and Expression Analysis (LTEA) Assay for Peroxisomal acyl-coenzyme A oxidase 1 (ACOX1) gene using HepaRG (AID 2283467)
Summary of the method: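 Measured by qRT-PCR against three housekeeping genes: ACOX1 transcript change in human HepaRG cells after 48 h dosing. Concentrations ran up to 100 uM in half-log steps. Curves were fitted bidirectionally relative to 0.5% DMSO.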

[14] = read-out: Alkaline Phosphatase, Placental (ALPP) gene, ALPP (gene 250); assay: LTEA_HepaRG_ALPP: Life Technologies and Expression Analysis (LTEA) Assay for Alkaline Phosphatase, Placental (ALPP) gene using HepaRG (AID 2283468)
Summary of the method: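 HepaRG, 48 h plating then 48 h dosing, serum-free induction medium, 0.5% DMSO. 8 conc, half-log, max 100 uM, duplicates. Endpoint: ALPP transcript by qRT-PCR, housekeeping-normalized; gain or loss fitted vs DMSO.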

[15] = read-out: Bcl-2 (BAD) gene, BAD (gene 572); assay: LTEA_HepaRG_BAD: Life Technologies and Expression Analysis (LTEA) Assay for Bcl-2 (BAD) gene using HepaRG (AID 2283469)
Summary of the method: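 BAD transcript change, measured by qRT-PCR against three housekeeping genes and fitted in both directions relative to 0.5% DMSO, after 48 h chemical treatment of human HepaRG liver cells at concentrations up to 100 uM.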

[16] = read-out: Bcl-2 (BAX) gene, BAX (gene 581); assay: LTEA_HepaRG_BAX: Life Technologies and Expression Analysis (LTEA) Assay for Bcl-2 (BAX) gene using HepaRG (AID 2283470)
Summary of the method: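 Differentiated human HepaRG cells, plated 48 h then switched to serum-free induction medium, were exposed 48 h to 8 half-log concentrations up to 100 uM in 0.5% DMSO; BAX mRNA measured by qRT-PCR, normalized to ACTB, GAPDH, POLR2A.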

[17] = read-out: growth arrest and DNA damage 45 (GADD45A), GADD45A (gene 1647); assay: LTEA_HepaRG_GADD45A: Life Technologies and Expression Analysis (LTEA) Assay for growth arrest and DNA damage 45 (GADD45A) using HepaRG (AID 2283458)
Summary of the method: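 Differentiated HepaRG cells were exposed in duplicate for 48 h in serum-free induction medium to 8-point half-log concentrations up to 100 uM in 0.5% DMSO. GADD45A mRNA was measured by TaqMan qRT-PCR, normalized to ACTB, GAPDH and POLR2A, with bidirectional fitting versus DMSO.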

[18] = read-out: Forkhead box O3 (FOXO3), FOXO3 (gene 2309); assay: LTEA_HepaRG_FOXO3: Life Technologies and Expression Analysis (LTEA) Assay for Forkhead box O3 (FOXO3) using HepaRG (AID 2283459)
Summary of the method: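 HepaRG, 48 h post-dose; 8 conc., half-log from 100 uM, 0.5% DMSO, duplicates; serum-free induction medium. Readout: FOXO3 mRNA, TaqMan qRT-PCR, housekeeping-normalized. Bidirectional curve fit vs DMSO baseline.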

Measured: AC50

Broad substrate specificity ATP-binding cassette transporter ABCG2 (Homo sapiens), sequence (Q9UNQ0 whole entry, looked up): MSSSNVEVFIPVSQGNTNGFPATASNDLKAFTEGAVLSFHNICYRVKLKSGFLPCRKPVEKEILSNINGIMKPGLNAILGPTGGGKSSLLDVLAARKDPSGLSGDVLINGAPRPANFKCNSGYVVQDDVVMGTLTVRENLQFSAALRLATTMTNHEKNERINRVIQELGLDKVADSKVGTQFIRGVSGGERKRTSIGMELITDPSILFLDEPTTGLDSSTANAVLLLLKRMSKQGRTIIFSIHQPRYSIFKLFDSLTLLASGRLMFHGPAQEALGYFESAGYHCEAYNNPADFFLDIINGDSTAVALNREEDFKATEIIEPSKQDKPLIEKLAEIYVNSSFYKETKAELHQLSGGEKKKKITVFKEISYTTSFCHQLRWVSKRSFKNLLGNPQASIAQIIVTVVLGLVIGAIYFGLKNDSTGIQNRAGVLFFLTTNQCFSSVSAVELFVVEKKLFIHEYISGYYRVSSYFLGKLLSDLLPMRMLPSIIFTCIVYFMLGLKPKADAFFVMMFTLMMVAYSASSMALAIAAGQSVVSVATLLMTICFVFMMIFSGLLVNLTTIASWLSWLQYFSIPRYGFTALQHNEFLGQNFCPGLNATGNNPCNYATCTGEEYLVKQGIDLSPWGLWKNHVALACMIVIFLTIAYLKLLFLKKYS

Cc1cc(C)nc(Nc2ccccc2)n1
active: [3] 1.2 µM
inactive: [1] | [2] | [4] | [5] | [6] | [7] | [8] | [9] | [10] | [11] | [12] | [13] | [14] | [15] | [16]

CCNP(=S)(OC)O/C(C)=C/C(=O)OC(C)C (stereo not given)
active: [3] 14.3 µM | [6] 13 µM | [10] 13.1 µM | [11] 13.6 µM | [12] 67 µM
inactive: [1] | [2] | [4] | [5] | [17] | [18] | [7] | [9] | [13] | [14] | [15] | [16]

CCCCOCN(C(=O)CCl)c1c(CC)cccc1CC
inactive: [1] | [2] | [4] | [5] | [18] | [7] | [8] | [9] | [10] | [11] | [12] | [13] | [14] | [15] | [16]
active: [3] 74 µM | [6] 83.7 µM

CO/N=C(/C1=NOCCO1)c1ccccc1Oc1ncnc(Oc2ccccc2Cl)c1F
active: [2] 24.9 µM | [3] 33 µM | [5] 10 µM | [17] 29.6 µM | [7] 29.7 µM | [9] 29.2 µM | [10] 50 µM | [11] 8.72 µM | [12] 12.5 µM | [13] 15.4 µM | [14] 5.39 µM | [16] 31.3 µM
inactive: [1] | [4] | [18] | [6] | [15]

O=C1C2CC=CCC2C(=O)N1SC(Cl)(Cl)Cl (stereo not given)
inactive: [1] | [2] | [4] | [17] | [18] | [6] | [7] | [10] | [11] | [12] | [13] | [15] | [16]
active: [3] 38.8 µM | [5] 77.1 µM | [9] 57.6 µM | [14] 10.8 µM

COc1cc(OC)nc(NC(=O)NS(=O)(=O)c2ncccc2OCC(F)(F)F)n1
active: [3] 21 µM | [6] 31.3 µM
inactive: [1] | [2] | [4] | [5] | [7] | [8] | [9] | [10] | [11] | [12] | [13] | [14] | [15] | [16]

CCCN(CC)CC1COC2(CCC(C(C)(C)C)CC2)O1 (stereo not given)
active: [3] 50 µM
inactive: [1] | [2] | [4] | [5] | [6] | [7] | [9] | [10] | [11] | [12] | [13] | [14] | [15] | [16]
